# Screens deposited in PubChem BioAssay by National Center for Advancing Translational Sciences (NCATS).
# HCV inh: blocks hepatitis C virus. Huh7.5.1 HCVcc-Cre infection, luciferase reporter, 44 h. Potency, µM (highest dose often 41.8 µM), for inactives: top-dose activity change, negative = inhibition, actives largely listed as inhibitors. hit rate 3.4% among 340,000; further: potency means the concentration at half of the fitted maximal effect; on the % scale 0 is the no-effect control and ±100 the full control effect
#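 Cells seeded at 1,000/well and cultured 4 h, then compounds added followed by HCVcc-Cre virus (~0.5 moi). After 44 h further culture, luciferase substrate was added, plates held 15 min at room temperature, and luminescence read for 15 sec.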
# Shiga inhibitor: Shiga toxin inhibition | inhibition, % at 38.7 µM | hit rate 9.2% among 290,000 | Vero cells, Shiga toxin protein synthesis inhibition reporter; in the data active means inhibition mostly above about 28%, no sharp cut-off; inactive means mostly below about 43%; further: 0% is about no effect
# HCMV antiviral: human cytomegalovirus inhibition. HFF cells, HCMV-luciferase reporter, 72 h; active compounds read low. activity change, negative = inhibition, % at 57.5 µM. hit rate 4.5% among 410,000. AID 1259415; in the data active means activity change below about -60%; inconclusive means no clear call, values can overlap the other calls; inactive means above about -39%; further: on the % scale 0 is the no-effect control and ±100 the full control effect
#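 Screen run at 2 compound doses on HFFs infected with reporter HCMV, MOI 1 PFU/cell. Luciferase activity from cell lysates at 72 h post infection gave inhibition relative to buffer-only and Salinomycin wells.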
# Pf growth 96h: inhibits malaria parasite growth, 96 h; AID 504834; P. falciparum luciferase reporter growth, 96 h; hit rate 6.9% among 320,000; Potency, µM (highest dose often 28.7 µM), inactives show at the top dose activity change, negative = inhibition, most hits filed as inhibitors; further: potency means the concentration at half of the fitted maximal effect; on the % scale 0 is the no-effect control and ±100 the full control effect
#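 Compounds incubated with erythrocytes infected by luciferase-expressing P. falciparum (2% hematocrit, 0.05% parasitemia final) for 96 hours, 37 C in 5% CO2. Growth inhibition scored as decreased luciferase luminescence.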
# Pf growth 48h: inhibits P. falciparum growth in the first generation, 48 h; hit rate 5.9% among 310,000; Potency, µM (series often up to 28.7 µM), inactives show top-dose activity change, negative = inhibition, hits mostly inhibitors; P. falciparum luciferase growth in erythrocytes, 48 h; further: potency means the concentration at half of the fitted maximal effect; on the % scale 0 is the no-effect control and ±100 the full control effect
#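 Luciferase-expressing parasites in RBCs, 2% Hct / 0.1% parasitemia final; RPMI 1640 + 0.5% Albumax; 37 C, 5% CO2, one generation; luminescence read-out, lower signal = inhibition.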
# Cycloheximide cs: counter-screen for Shiga toxin inhibitors: cycloheximide protein synthesis inhibition | cell reporter, cycloheximide protein synthesis inhibition counterscreen | max response, % | hit rate 12% among 300,000; in the data active means max response mostly above about 13%, no sharp cut-off; inactive means mostly below about 14%; further: read at 38.3 µM for the half of the compounds with a filed dose; 0% is about no effect
# Starred values were filed as active, the others as inactive; ? = inconclusive; . = no result given; + = active, no number; [ ] = remark or other dose. Most compounds without a hit are left out; they make up all but 21% or so of the library. Unless noted, the call rests on the fitted dose curve; in most records, active means well fitted inhibition curve with a large enough effect; inconclusive means small, poorly fitted or top-dose-only effect, or another doubt; inactive means no such curve, though single readings can be large or run the other way.
SMILES,HCV inh,Shiga inhibitor,HCMV antiviral,Pf growth 96h,Pf growth 48h,Cycloheximide cs
CCCCC/C=C\C[C@H](O)/C=C/c1cccc(C[C@H](O)CCCCO)n1,2%[8.37 µM],-7,38,?,13µM*,-2
COc1ccc(CNCC(O)(c2ccc(F)cc2)c2ccc(F)cc2)cc1OC,?,11,?,2.9µM*,4.1µM*,11
Cc1ccc(NC(=O)CN(C)C(=O)C(C)OC(=O)c2ccccc2NCCO)cc1 (stereo unspecified),?,.,-11,3%,-26%,.
O=c1c2ccccc2n2c(-c3ccc(Cl)cc3)nnc2n1CCc1ccccc1,.,.,52,.,.,.
COc1ccccc1OCC(=O)Nc1nc(-c2ccc(Br)cc2)ns1,.,.,-11,.,.,.
CSc1cccc(CN2CCN(CCc3ccccc3)C(CCO)C2)c1 (stereo unspecified),-20%,-12,-32,214%,?,1
COC(=O)c1ccc(NC(=O)N2CCc3c([nH]c4ccccc34)C2c2ccc(C)cc2)cc1 (stereo unspecified),.,.,9,.,.,.
COc1ccc(C(=O)Nc2cccc(OCc3cc(=O)n4c5c(sc4n3)CCCC5)c2)cc1OC,.,.,23,.,.,.
N/C(Cc1ccc([N+](=O)[O-])cc1)=N\OC(=O)c1ccc(Br)cc1,7%,13,-5,16%,?,9
Cc1ccc(CSc2nc3ccc(NC(=O)C(C)C)cc3s2)cc1,.,.,-13,.,.,.
CCCN1CCCc2cc(CN(CCCN3CCOCC3)C(=O)Nc3ccc(CC)cc3)ccc21,.,.,-5,.,.,.
O=S(=O)(Nc1cccc2ccccc12)c1cccs1,-4%,4,37,44%,?,9.3*
CCOc1ccc(N(CC(=O)Nc2ccc(C)cc2)S(=O)(=O)c2c(C)[nH]c(=O)[nH]c2=O)cc1,16%,-10,-4,-4%,5%,-2
CCC(C)(C)NC(=O)C(c1ccc(F)cc1)N(Cc1ccc(OC)cc1)C(=O)c1cnccn1 (stereo unspecified),4%,60*,-66*,?,?,31*
COC(=O)Cc1ccc(NC(=O)c2ccccc2Br)cc1,10%,50,-32,17%,5%,15*
CCCCCCCCN1C(=O)[C@H](CC(=O)NCCC(C)C)C[C@@]2(C(=O)OC)CC(C)(C)CC=C12,.,.,39,.,.,.
NCCc1ccccc1,13%,.,-12,.,.,.
CCOC(=O)c1nnn(-c2nonc2-n2cccc2)c1-c1cccc([N+](=O)[O-])c1,20%,27,17,0%,?,9
Cc1cccc(NC(=O)c2ccc(N(C)C3CCCCC3)c([N+](=O)[O-])c2)n1,14µM*,58*,?,?,?,21*
CC1(c2ccccc2)CC(C)(C)N(C(=O)C2CCCO2)c2ccccc21 (stereo unspecified),?,-9,-28,2.3µM*,.,4
c1ccc(-c2ccccc2-c2nc(-c3cccnc3)no2)cc1,11µM*,-6,-16,.,?,-1
O=C(Cn1cc2c(n1)CCCC2)NCc1ccccn1,24%,2,32,34%,4%,-1
COc1ccc(C2(CNC(=O)C(=O)Nc3ccc(C)cc3)CCOCC2)cc1,0%,15,-30,?,?,7
O=C(Nc1ccc(N2CCN(C(=O)c3ccco3)CC2)cc1)c1ccc(Br)cc1,-3%,-2,-21,?,?,-1
CO/N=C/C(=N\Nc1ccccc1)C(=O)c1ccccc1,?,9,-39,67%,19%,13
SMILES,HCV inh,Shiga inhibitor,HCMV antiviral,Pf growth 96h,Pf growth 48h,Cycloheximide cs
COc1ccccc1N1CCN(C(=O)c2sc3nc(-c4ccc(F)cc4)cn3c2C)CC1,4.5µM*,11,-61*,?,?,-3
O=C(NC(=S)NCCN1CCOCC1)c1ccc(Cl)cc1,14%,34,-6,1%,8%,24*
O=C(CSc1nnc(NC(=O)c2ccccc2C(=O)O)s1)Nc1ccccc1Cl,22%,-2,-20,13µM*,-27%,-2
C/C(=N/NC(=O)c1ccc(Br)o1)C(C)C,14%,79*,-33,?,10%,30*
COc1ccccc1N1CCN(C(CNS(=O)(=O)c2cccs2)c2cccnc2)CC1 (stereo unspecified),?,-10,18,?,10µM*,-3
NNC(=O)CNC(c1ccccc1)c1cc(Br)ccc1NC(=O)c1cccc(Cl)c1 (stereo unspecified),-27%,-4,-21,?,13µM*,-1
Cc1ccccc1-c1nc(-c2ccc(Br)o2)no1,-5%,97*,67,6%,172%,44*
O=C(NC1C(=O)NNC1c1ccccc1)c1ccc(F)cc1 (stereo unspecified),24%,88*,2,20%,37%,29*
CN(C)CCCNC(=O)c1ccc(-c2nc(-c3ccc(Cl)cc3)cs2)cc1,10µM*,-18,34,1.5µM*,2.6µM*,-10
